# Results published in PubChem BioAssay AID1946 (Johns Hopkins Ion Channel Center, 2009).
# In all, about 2,400 compounds went through this assay and about 180 (7.5%) were called active. The sample as a whole holds a higher share of actives than the screen did. Unmarked numbers belong to inactive results.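 The calls were made as follows: active = readout below zero, meaning a drop past 3 SD under the dofetilide-free negative control mean; inactive = the rest.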
# Molecular target: Potassium voltage-gated channel subfamily KQT member 2 (Rattus norvegicus) (UniProt O88943)
# Sequence (O88943 whole entry, looked up): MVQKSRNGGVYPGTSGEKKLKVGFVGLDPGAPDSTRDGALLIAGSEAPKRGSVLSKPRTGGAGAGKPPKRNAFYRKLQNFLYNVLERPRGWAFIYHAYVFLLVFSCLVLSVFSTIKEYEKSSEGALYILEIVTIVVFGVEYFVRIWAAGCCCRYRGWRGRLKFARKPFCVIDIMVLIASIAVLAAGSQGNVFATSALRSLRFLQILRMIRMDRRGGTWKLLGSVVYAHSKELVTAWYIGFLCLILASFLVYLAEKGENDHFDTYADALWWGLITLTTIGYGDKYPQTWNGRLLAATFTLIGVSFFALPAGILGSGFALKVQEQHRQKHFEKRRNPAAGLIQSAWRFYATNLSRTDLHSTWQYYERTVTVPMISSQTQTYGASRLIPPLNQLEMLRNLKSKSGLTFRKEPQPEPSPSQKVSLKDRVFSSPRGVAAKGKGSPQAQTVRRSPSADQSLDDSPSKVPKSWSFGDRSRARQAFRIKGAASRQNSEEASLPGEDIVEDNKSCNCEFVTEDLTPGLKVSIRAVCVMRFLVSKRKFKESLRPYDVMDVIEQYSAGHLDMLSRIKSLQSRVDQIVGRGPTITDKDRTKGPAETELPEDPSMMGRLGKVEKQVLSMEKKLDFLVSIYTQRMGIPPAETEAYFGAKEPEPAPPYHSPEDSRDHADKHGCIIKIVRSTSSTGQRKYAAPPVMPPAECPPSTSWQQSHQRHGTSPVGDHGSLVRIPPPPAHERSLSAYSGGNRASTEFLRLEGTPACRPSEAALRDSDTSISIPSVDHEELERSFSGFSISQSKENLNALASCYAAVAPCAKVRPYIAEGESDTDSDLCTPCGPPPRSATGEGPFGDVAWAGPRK
# Experiment: rat KCNQ2 channel inhibition by compounds alone, confirmation, counter-screen for hERG block protector project, cell-based, CHO, FluxOR thallium flux (AID 1946)
# Settings: CHO-KCNQ2 cells, FluxOR thallium flux fluorescence; at 10 µM; active compounds read low; zero marks the 3-SD hit cutoff
row,SMILES,activity change vs negative control
1,C=CCSC1=C(C#N)C(c2ccccc2)CC(=O)N1 (stereo not drawn),-8.8% (active)
2,C=CCn1c(SCC(=O)NCC2CCCO2)nnc1-c1ccccc1 (stereo not drawn),8.9%
3,CN(CC(=O)Nc1nc2ccccc2s1)S(=O)(=O)c1ccc(Cl)cc1,-3.4% (active)
4,CC(=O)c1ccc(S(=O)(=O)NCc2ccc(C(=O)N(C)CC(=O)Nc3cccc(F)c3)cc2)cc1,5.5%
5,Cn1c(NNC(=O)C(c2ccccc2)c2ccccc2)cc(=O)n(C)c1=O,12.8%
6,CC(C)(C)c1cc(C(=O)NNC(=O)c2ccc(Cl)cc2)no1,53.5%
7,CCCn1c(=S)[nH]c2sc3c(c2c1=O)CCCC3,95%
8,CC(C)(C)NC(=O)C(=O)NNC(=O)c1cccc(Br)c1,40%
9,CN1C(=O)c2ccc(C(=O)NCc3ccccc3)cc2C1=O,10.5%
10,COc1ccccc1C(=O)NNC(=O)C(=O)Nc1cccc(Cl)c1C,160%
11,O=C(NC(=S)N1CCCC(C(F)(F)F)C1)c1ccc(F)cc1 (stereo not drawn),46.1%
12,CCOC(=O)c1ccc(NC(=O)Cn2nnc(-c3ccccc3)n2)cc1,-3.4% (active)
13,O=c1c2cc(Br)ccc2nc(-c2ccc([N+](=O)[O-])cc2)n1O,66.7%
14,COc1ccc(/C=C2\SC(c3ccc(C)cc3)=NC2=O)cc1OC,-3.2% (active)
15,O=C(NN1C(=O)C2C(c3ccccc3)C=CC(c3ccccc3)C2C1=O)c1cccc(Br)c1 (stereo not drawn),10.8%
16,O=c1c2ccccc2[nH]c(=S)n1CCc1ccccc1,33.3%
17,S=c1nc(C2CCCCC2)n(-c2ccccc2)[nH]1,72.6%
18,S=c1nc[nH]c2c1sc1nc(N3CCOCC3)c3c(c12)CCCC3,74.9%
19,CCOc1ccc(-c2cccc(NC(=O)c3ccc(Br)o3)c2)nn1,-8.6% (active)
20,COc1ccc(OC)c(S(=O)(=O)Nc2ccc(O)c3ccccc23)c1,1.4%
21,O=S(=O)(NC(=S)NC1CCCCC1)c1ccc(Br)cc1,36.7%
22,Cc1cc2ccccn2c1C(=S)NC(=O)c1ccccc1,68.1%
23,CCOc1ccc(C(=O)N/N=C/c2cc([N+](=O)[O-])cs2)cc1,5.6%
24,Cc1ccc(S(=O)(=O)N2CCOCC2)cc1NC(=O)CSc1nc2ccccc2c(=O)n1Cc1ccccc1,13.7%
25,COc1ccc(-n2c(=S)[nH]c3ccccc3c2=S)cc1,22.2%

row,SMILES,activity change vs negative control
1,CCOC(=O)c1n[nH]n2c1nc(=S)c1ccccc12,77.4%
2,CCCOc1ccc(CN(CCC#N)C(=S)NC(=O)c2ccccc2)cc1,35.1%
3,O=c1cc(-c2ccccc2)nc2c(-c3ccccc3)c(C(F)(F)F)[nH]n12,81.1%
4,CCOC(=O)NC(=S)Nc1ccc(C(C)(C)C)cc1,30.4%
5,Cc1[nH]n2c(=O)cc(C(C)(C)C)nc2c1-c1ccccc1,38.2%
6,CCOC(=O)C(C)Sc1nc2c(c(-c3cccs3)c1C#N)CCC2 (stereo not drawn),6.3%
7,CC(C)Cn1c(=S)[nH]c2cc(Cl)ccc21,21%
8,C=CCn1c(=S)[nH]c2scc(-c3ccc(C)o3)c2c1=O,102%
9,CCCOc1ccc(C2NC(=S)NC(c3ccccc3)=C2C(=O)Nc2ccc(C)cc2)cc1OC (stereo not drawn),15.3%
10,Cc1cc(-c2nnc(SCC(=O)Nc3ccc(C(F)(F)F)cc3)n2C)no1,8.3%
11,O=C1CCN(S(=O)(=O)c2ccc(Cl)cc2)CCN1,-0.2% (active)
12,Oc1c(Cl)cc(Cl)cc1/C=N/c1ncn[nH]1,53.4%
13,Cc1cc(C)cc(OCc2nnc(SCC(=O)Nc3ccccc3)o2)c1,-2.3% (active)
14,O=C(CN1CCCCCCC1)Nc1cccc(Cl)c1Cl,-6.4% (active)
15,Cc1ccc(NS(=O)(=O)c2cn(C)c(=O)n(C)c2=O)c(C)c1,14.1%
16,Cn1c(=O)c(Sc2ccccc2)c(O)c2ccccc21,23.4%
17,S=C(Nc1ccc(Cl)cc1)c1nc2ccccc2s1,22%
18,CCOc1ccc(/C=C2/SC(=O)NC2=S)cc1,111%
19,Cc1ccc2cc(CCNC(=O)C(=O)c3c(C)[nH]c4ccccc34)c(=O)[nH]c2c1,0.8%
20,O=C(NCC1CCCO1)c1ccc2c(=O)n(Cc3ccco3)c(SCC(=O)N3CCCC3)nc2c1 (stereo not drawn),32.7%
21,CC1CCN(C(=S)NC(=O)c2cccc([N+](=O)[O-])c2)CC1,37.1%
22,N#Cc1c(-c2ccc(Cl)cc2)cc(-c2cccs2)nc1SCC(=O)O,-10.2% (active)
23,O=C(Nc1nnc(-c2ccc3c(c2)CCCC3)o1)C1COc2ccccc2O1 (stereo not drawn),28%
24,Cc1cccc(/C=N/n2c(COc3ccccc3)n[nH]c2=S)c1,14.1%
25,COC(=O)Cn1c(=O)c(=O)n(CC(=O)OC)c2ccccc21,-3.8% (active)

row,SMILES,activity change vs negative control
1,COc1ccc(COC(=O)C2CCN(S(=O)(=O)c3cccs3)CC2)cc1,9.3%
2,COC(=O)CCn1[nH]c(=O)c2ccccc2c1=O,15.6%
3,COc1ccc(S(=O)(=O)N2CCCC(C(=O)Nc3ccc(OC)c(OC)c3)C2)cc1 (stereo not drawn),5.6%
4,O=C(NC(=S)N1CCCCCC1)c1ccc(Cl)cc1Cl,30.8%
5,Cc1ccccc1C(=O)Nc1nc(=S)ss1,82.2%
6,CC1=NN(c2ccccc2)C(=O)C1C(=O)c1ccc(Cl)cc1 (stereo not drawn),28.9%
7,COc1ccc(N2CC(C(=O)OCC(=O)Nc3ccccc3C)CC2=O)cc1 (stereo not drawn),9%
8,CCOC(=O)c1sc(NC(=S)NC(=O)c2cccc(OC)c2)nc1C,28.4%
9,Cc1ccc(CN2CCN(CC(=O)NC(C)c3ccc4c(c3)OCCO4)C2=O)cc1 (stereo not drawn),38.3%
10,CON/C=N/C(=S)Nc1ncc(C(F)(F)F)cc1Cl,51.1%
11,O=[N+]([O-])c1ccc(-c2ccc(/C=N/n3cnnc3)o2)c(Br)c1,3.2%
12,CCOC(=O)Cn1cc(C=O)c2ccccc21,8.6%
13,C=CCn1c(=S)[nH]c2sc3c(c2c1=O)CCC3,64.2%
14,O=C(CN1CCN(Cc2ccccc2)CC1)NCc1ccccc1Cl,17.7%
15,COc1cc(OC)cc(C(=O)NC(=S)N(Cc2ccccc2)C(C)C)c1,45.9%
16,COc1ccc(OC(=O)Cc2cccc3ccccc23)cc1,15.2%
17,CC(C)(C)C1(O)CC(C(F)(F)F)=NN1C(=O)Cc1ccc([N+](=O)[O-])cc1 (stereo not drawn),10.6%
18,COc1ccc(OCC(=O)NNC(=O)C(=O)Nc2ccc(C)cc2)cc1,7.7%
19,COc1cccc(OC)c1C(=O)NC(=S)N1CCN(c2ccc(C(F)(F)F)cc2[N+](=O)[O-])CC1,-6% (active)
20,Cc1cc([N+](=O)[O-])c(C)cc1-c1ccc(/C=N/NC(=O)Cn2nnnc2N)o1,19.5%
21,COc1cc2c(cc1OC)C(c1ccc([N+](=O)[O-])cc1)N(C(C)=O)CC2 (stereo not drawn),-4% (active)
22,CC(=O)c1c(NC(=O)c2ccccc2)[nH]c(-c2ccccc2)nc1=S,30.6%
23,CN(C)c1ccc(NC(=O)CCCc2ccccc2)cc1,29.6%
24,CC(C)c1ccc(NC(=O)C2CC3CCC2C3)cc1 (stereo not drawn),45.1%
25,CCOc1ccc(N(CC)C(=O)COc2cc(=O)n(C)c3ccccc23)cc1,-3.3% (active)

row,SMILES,activity change vs negative control
1,Cn1c(=O)cc(-c2ccccc2)c2ccccc21,2.7%
2,Cc1cc(C)cc(NC(=O)CSc2nnc(CN3CCOCC3)n2C)c1,48.6%
3,c1ccc(-c2n[nH]c(-c3ccccn3)n2)cc1,20.5%
4,Cc1ccc(C(=O)c2ccccc2C(=O)O)c(O)c1,6.4%
5,O=C(COc1ccccc1Cl)NC(=S)Nc1ccccc1N1CCCC1,6.2%
6,Cc1ccc(/C(O)=C2\C(=O)C(=O)N(Cc3cccnc3)C2c2ccccc2[N+](=O)[O-])cc1 (stereo not drawn),-1.5% (active)
7,CC(C)CCNC(=O)CCc1nnc(Cc2c[nH]c3ccccc23)o1,-0.6% (active)
8,Cc1ccc(C(=O)Nc2nc3ccccc3c(=O)s2)cc1,22.4%
9,CCCN(C(=O)c1ccco1)c1nnc(-c2ccncc2)s1,7.1%
10,CCOC(=O)C1=C(N)Oc2cc(O)ccc2C1c1cccnc1 (stereo not drawn),-1.7% (active)
11,CC(C)COn1c(=S)[nH]c2ccccc2c1=O,34.7%
12,Cc1ccc(C(=O)O)cc1-c1ccc(/C=C2\SC(=O)N(CC(=O)Nc3ccccc3)C2=O)o1,1.7%
13,O=C(NC(=S)Nc1cccnc1)c1cc2ccccc2o1,31.9%
14,CCc1nnc(NC(=O)COc2ccc([N+](=O)[O-])cc2)s1,15.3%
15,COCCN(C(=O)CSc1nnc(C)n1Cc1ccccc1)c1c(N)n(CC(C)C)c(=O)[nH]c1=O,1.8%
16,COc1cccc(C2C3=C(N=c4s/c(=C\c5ccc(OCC(=O)O)cc5)c(=O)n42)c2ccccc2CC3)c1 (stereo not drawn),-16.7% (active)
17,O=C(NC(=S)N1CCN(c2nc(-c3ccccc3)cs2)CC1)c1cncc(Br)c1,76.4%
18,CCC(C)c1ccccc1NC(=S)NC(=O)c1ccco1 (stereo not drawn),82%
19,Cc1ccc(C(=O)NNC(=S)NC(=O)c2ccccc2)cc1,-4.5% (active)
20,O=C(Nc1nc(=O)c2ccccc2s1)c1ccc(Cl)cc1,23.9%
21,CC(NC(=O)NC1CCCCC1)c1ccccc1 (stereo not drawn),57.6%
22,O=C(Nc1cccnc1)c1ccc(COc2ccccc2Br)o1,7.9%
23,Cc1cccc(NC(=O)CN2C(=O)S/C(=C\c3ccc(-c4cccc(C(=O)O)c4C)o3)C2=O)c1,-0.8% (active)
